Assay results reported in PubChem BioAssay (NCI).
About 79,000 compounds went through this panel and 15% of them were active in at least one assay; those are over-represented in the sample as a whole. The source made the active and inactive calls. No stated cut-off is given here; in the data, active means growth inhibition above about 70%; inactive means the rest.

Columns and labels:
[1] = NCI Yeast Anticancer Drug Screen. Data for the wt1 strain (AID 149);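 further: 0% = growth of vehicle-treated wt1 cultures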; details: S. cerevisiae wt1 strain (SPY 50644) growth inhibition, hits give high values
How it was run: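 Yeast wt1 strain exposed to compounds; growth inhibition measured relative to vehicle-treated controls.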

[2] = NCI Yeast Anticancer Drug Screen. Data for the rad50EPP+ strain (AID 151);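 further: 0% = growth of vehicle-treated control cultures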; details: S. cerevisiae rad50 mutant strain, hits give high values
How it was run: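 Yeast strain carrying rad50 alteration (rad50EPP+) exposed to compounds; growth inhibition measured relative to vehicle-treated controls.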

[3] = NCI Yeast Anticancer Drug Screen. Data for the rad50 strain (AID 155);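 further: 0% = growth of vehicle-only cultures of the same strain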; details: S. cerevisiae rad50 strain growth inhibition, hits give high values
How it was run: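 Yeast carrying a defined DNA repair defect were exposed to test compounds, and growth was compared with vehicle-treated controls to give percent inhibition.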

[4] = NCI Yeast Anticancer Drug Screen. Data for the mec2-1 strain (AID 157); details: S. cerevisiae mec2-1 strain, hits give high values
How it was run: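 mec2-1 yeast strain, carrying an alteration in DNA damage repair or cell cycle control, was exposed to compounds; growth inhibition was measured relative to vehicle-treated controls.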

[5] = NCI Yeast Anticancer Drug Screen. Data for the rad14 strain (AID 159);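 further: 0% = growth of vehicle-treated control cultures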; details: S. cerevisiae rad14 strain growth inhibition, hits give high values
How it was run: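 Yeast cells carrying a defined DNA-repair defect were exposed to compounds, and growth inhibition was calculated relative to vehicle-treated control cultures.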

[6] = NCI Yeast Anticancer Drug Screen. Data for the sgs1 mgt1 strain (AID 161);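 further: 0% = growth of cultures given vehicle only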; details: S. cerevisiae sgs1 mgt1 strain, hits give high values
How it was run: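 This yeast growth screen uses a strain with defined DNA-repair lesions; compound-treated growth is compared with vehicle-treated growth.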

[7] = NCI Yeast Anticancer Drug Screen. Data for the cln2 rad14 strain (AID 165);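 further: 0% = growth equal to vehicle treated cultures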; details: S. cerevisiae cln2 rad14 strain, hits give high values
How it was run: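 Yeast carrying cln2 and rad14 alterations (cell cycle control and DNA damage repair) were exposed to compounds. Growth inhibition was measured against vehicle-treated controls.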

[8] = NCI Yeast Anticancer Drug Screen. Data for the bub3 strain (AID 167); details: S. cerevisiae bub3 mutant strain, hits give high values
How it was run: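 Compounds were applied to a genetically altered yeast strain carrying a cell-cycle control defect. Growth inhibition was scored against vehicle-treated controls.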

[9] = NCI Yeast Anticancer Drug Screen. Data for the wt2 strain (AID 169);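 further: 0% = growth of vehicle-treated yeast cultures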; details: S. cerevisiae wt2 strain growth inhibition, hits give high values
How it was run: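 Yeast cells were exposed to test compounds, and growth inhibition was measured relative to vehicle-treated controls.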

[10] = NCI Yeast Anticancer Drug Screen. Data for the mlh1 strain (AID 171);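 further: 0% = growth of vehicle-treated control cultures of the same strain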; details: S. cerevisiae mlh1 strain growth inhibition, hits give high values
How it was run: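 Yeast carrying a defined genetic alteration in DNA damage repair or cell cycle control were exposed to test compounds. Growth inhibition was measured relative to vehicle-treated controls.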

[11] = NCI Yeast Anticancer Drug Screen. Data for the sgs1 strain (AID 173);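 further: 0% = growth of vehicle-only control cultures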; details: S. cerevisiae sgs1 mutant, hits give high values
How it was run: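 Yeast mutant strains carrying defined defects in DNA damage repair or cell cycle control were exposed to test compounds. Growth inhibition was scored against vehicle-treated controls.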

[12] = NCI Yeast Anticancer Drug Screen. Data for the mlh1 rad18 strain (AID 175); details: S. cerevisiae mlh1 rad18 strain growth inhibition, hits give high values
How it was run: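 Growth inhibition of the yeast strain was measured after compound exposure and expressed relative to vehicle-treated controls. The strain carries defined defects in DNA damage repair.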

[13] = NCI Yeast Anticancer Drug Screen. Data for the rad18 strain (AID 177); details: S. cerevisiae rad18 mutant growth inhibition, hits give high values
How it was run: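 Yeast carrying a defined DNA damage repair alteration were exposed to compounds. Growth inhibition was expressed relative to vehicle-treated controls.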

[14] = NCI Yeast Anticancer Drug Screen. Data for the CLN2oe strain (AID 163);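 further: 0% = growth of vehicle-only control cultures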; details: S. cerevisiae CLN2oe strain, hits give high values
How it was run: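 Yeast cells carrying a defined cell-cycle control alteration were exposed to test compounds. Growth inhibition was scored against vehicle-treated control cultures.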

[15] = at 5.0 µM (retest, dose inferred, filed as 0.5)
[16] = at 50.0 µM (retest, dose inferred, filed as 5.0)

Measured: growth inhibition

CCOC(=O)/C=C1\CCCn2c1ncc(C(=O)OCC)c2=O
active: [4]; at 50.0 µM 77% | [6]; at 50.0 µM 81.7% | [8]; [16] 94% | [12]; at 50.0 µM 89.8%
inactive: [1]; at 1.2 µM 2% | [1]; at 3.7 µM 5% | [1]; at 11.0 µM 6% | [1]; at 33.0 µM 10% | [1]; at 100.0 µM 17% | [2]; at 1.2 µM -1% | [2]; at 3.7 µM -2% | [2]; at 11.0 µM -2% | [2]; at 33.0 µM -4% | [2]; at 100.0 µM -1% | [3]; at 1.2 µM -1% | [3]; at 3.7 µM -8% | [3]; [15] 8% | [3]; at 11.0 µM -3% | [3]; at 33.0 µM 20% | [3]; [16] 30% | [3]; at 50.0 µM 69.5% | [3]; at 100.0 µM 31% | [4]; at 1.2 µM 3% | [4]; at 3.7 µM 4% | [4]; [15] -5% | [4]; at 11.0 µM 7% | [4]; at 33.0 µM 17% | [4]; [16] 42% | [4]; at 100.0 µM 32% | [5]; at 1.2 µM 4% | [5]; at 3.7 µM 2% | [5]; at 11.0 µM 7% | [5]; at 33.0 µM 12% | [5]; at 100.0 µM 18% | [6]; [15] 4% | [6]; [16] 9% | [7]; [15] -25% | [7]; [16] 24% | [7]; at 50.0 µM 55.7% | [8]; at 1.2 µM 2% | [8]; at 3.7 µM 0% | [8]; [15] -13% | [8]; at 11.0 µM 4% | [8]; at 33.0 µM 10% | [8]; at 50.0 µM 59.5% | [8]; at 100.0 µM 28% | [9]; at 1.2 µM 1% | [9]; at 3.7 µM 2% | [9]; at 11.0 µM 4% | [9]; at 33.0 µM 11% | [9]; at 100.0 µM 28% | [10]; at 1.2 µM 2% | [10]; at 3.7 µM 3% | [10]; at 11.0 µM 8% | [10]; at 33.0 µM 15% | [10]; at 100.0 µM 38% | [11]; at 1.2 µM 3% | [11]; at 3.7 µM 5% | [11]; at 11.0 µM 6% | [11]; at 33.0 µM 24% | [11]; at 100.0 µM 51% | [12]; [15] 8% | [12]; [16] 48% | [13]; at 1.2 µM 1% | [13]; at 3.7 µM 5% | [13]; at 11.0 µM 14% | [13]; at 33.0 µM 30% | [13]; at 100.0 µM 55%

CCOC(=O)C1=C(C)NC(C)=C(C(=O)OCC)C1c1ccc(Cl)cc1
inactive: [1]; at 1.2 µM -23% | [1]; at 3.7 µM -10% | [1]; at 11.0 µM 33% | [1]; at 33.0 µM 60% | [2]; at 1.2 µM 6% | [2]; at 3.7 µM 4% | [2]; at 11.0 µM 16% | [2]; at 33.0 µM 0% | [2]; at 100.0 µM -8% | [3]; at 1.2 µM 14% | [3]; at 3.7 µM 35% | [4]; at 1.2 µM -9% | [4]; at 3.7 µM -5% | [5]; at 1.2 µM -14% | [5]; at 3.7 µM -6% | [14]; at 1.2 µM -4% | [14]; at 3.7 µM -10% | [14]; at 11.0 µM 49% | [7]; [15] 27% | [8]; at 1.2 µM 20% | [8]; at 3.7 µM 44% | [8]; [15] 47% | [9]; at 1.2 µM -3% | [9]; at 3.7 µM -10% | [10]; at 1.2 µM -27% | [10]; at 3.7 µM -9% | [10]; at 11.0 µM 44% | [11]; at 1.2 µM 13% | [11]; at 3.7 µM 19% | [13]; at 1.2 µM 4% | [13]; at 3.7 µM 14%
active: [1]; at 100.0 µM 94% | [3]; [15] 98% | [3]; at 11.0 µM 93% | [3]; at 33.0 µM 88% | [3]; [16] 100% | [3]; at 50.0 µM 90.2% | [3]; at 100.0 µM 89% | [4]; [15] 99% | [4]; at 11.0 µM 70% | [4]; at 33.0 µM 70% | [4]; [16] 99% | [4]; at 50.0 µM 91.5% | [4]; at 100.0 µM 92% | [5]; at 11.0 µM 85% | [5]; at 33.0 µM 82% | [5]; at 100.0 µM 93% | [14]; at 33.0 µM 83% | [14]; at 100.0 µM 88% | [7]; [16] 98% | [8]; at 11.0 µM 85% | [8]; at 33.0 µM 81% | [8]; [16] 98% | [8]; at 100.0 µM 93% | [9]; at 11.0 µM 74% | [9]; at 33.0 µM 85% | [9]; at 100.0 µM 96% | [10]; at 33.0 µM 84% | [10]; at 100.0 µM 92% | [11]; at 11.0 µM 73% | [11]; at 33.0 µM 89% | [11]; at 100.0 µM 95% | [12]; [15] 100% | [12]; [16] 100% | [12]; at 50.0 µM 90.2% | [13]; at 11.0 µM 93% | [13]; at 33.0 µM 89% | [13]; at 100.0 µM 92%

COC1=C(N=[N+]=[N-])C(=O)c2ncccc2C1=O
active: [1]; at 100.0 µM 92% | [2]; at 11.0 µM 89% | [2]; at 33.0 µM 94% | [2]; at 100.0 µM 95% | [3]; at 3.7 µM 84% | [3]; [15] 86% | [3]; at 11.0 µM 93% | [3]; at 33.0 µM 94% | [3]; [16] 95% | [3]; at 50.0 µM 82.2% | [3]; at 100.0 µM 95% | [4]; at 33.0 µM 93% | [4]; [16] 94% | [4]; at 50.0 µM 85.5% | [4]; at 100.0 µM 96% | [5]; at 33.0 µM 91% | [5]; at 100.0 µM 96% | [6]; [16] 93% | [6]; at 50.0 µM 82.3% | [14]; at 100.0 µM 95% | [7]; [16] 93% | [7]; at 50.0 µM 80.5% | [8]; at 33.0 µM 72% | [8]; [16] 88% | [8]; at 50.0 µM 78% | [8]; at 100.0 µM 94% | [9]; at 33.0 µM 92% | [9]; at 100.0 µM 95% | [10]; at 33.0 µM 80% | [10]; at 100.0 µM 94% | [11]; at 33.0 µM 84% | [11]; at 100.0 µM 94% | [12]; [16] 95% | [13]; at 3.7 µM 89% | [13]; at 11.0 µM 94% | [13]; at 33.0 µM 96% | [13]; at 100.0 µM 96%
inactive: [1]; at 1.2 µM 3% | [1]; at 3.7 µM 6% | [1]; at 11.0 µM 10% | [1]; at 33.0 µM 52% | [2]; at 1.2 µM 31% | [2]; at 3.7 µM 60% | [3]; at 1.2 µM 56% | [4]; at 1.2 µM 6% | [4]; at 3.7 µM 38% | [4]; [15] 38% | [4]; at 11.0 µM 68% | [5]; at 1.2 µM -2% | [5]; at 3.7 µM 10% | [5]; at 11.0 µM 44% | [6]; [15] 42% | [14]; at 1.2 µM -5% | [14]; at 3.7 µM 13% | [14]; at 11.0 µM 26% | [14]; at 33.0 µM 69% | [7]; [15] 24% | [8]; at 1.2 µM 7% | [8]; at 3.7 µM 18% | [8]; [15] -4% | [8]; at 11.0 µM 18% | [9]; at 1.2 µM -55% | [9]; at 3.7 µM -12% | [9]; at 11.0 µM 49% | [10]; at 1.2 µM 10% | [10]; at 3.7 µM 6% | [10]; at 11.0 µM 21% | [11]; at 1.2 µM 8% | [11]; at 3.7 µM 30% | [11]; at 11.0 µM 56% | [12]; [15] 69% | [13]; at 1.2 µM 60%
